Assay results published in the supplement of paper PMC4206461.

The compounds below were run on Pseudomonas aeruginosa PA14 dppBCDF deletion mutant (assay: respiration area under curve with compound as sole nitrogen source, 24 h (OmniLog AUC (arbitrary units)); higher = more respiration / better utilisation as nitrogen source, active = 2000 or more; extreme values may be limits of the assay).
Experimental: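 Biolog Phenotype MicroArray plates PM6-PM8: each di/tripeptide is the sole nitrogen source. Tetrazolium reduction was read in the OmniLog every 15 min for 24 h at 37°C and summarised as area under the respiration curve (arbitrary units). Values below 2000 count as no respiration. Strain is the dipeptide ABC transporter deletion mutant.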

Row | Structure (SMILES) | respiration area under curve
1 | CC(C)C[C@H](N)C(=O)N[C@H](C(=O)O)C(C)C (plate: PM7) | 9340 (active)
2 | NC(N)=NCCC[C@H](N)C(=O)N[C@@H](Cc1ccc(O)cc1)C(=O)O (plate: PM6) | 8750 (active)
3 | CC(C)[C@H](NC(=O)[C@@H](N)CC(=O)O)C(=O)O (plate: PM6) | 524 (inactive)
4 | N[C@@H](Cc1c[nH]c2ccccc12)C(=O)N[C@@H](CC(=O)O)C(=O)O (plate: PM7) | 0 (inactive)
5 | CSCC[C@H](N)C(=O)N1CCC[C@H]1C(=O)O (plate: PM7) | 0 (inactive)
6 | NC(=O)CC[C@H](NC(=O)[C@@H](N)Cc1ccc(O)cc1)C(=O)O (plate: PM7) | 10600 (active)
7 | C[C@@H](O)[C@H](N)C(=O)NCC(=O)O (plate: PM7) | 0.75 (inactive)
8 | CC(C)C[C@H](N)C(=O)NCC(=O)O (plate: PM6) | 4090 (active)
9 | CSCC[C@H](N)C(=O)N[C@@H](CCC(N)=O)C(=O)O (plate: PM7) | 3640 (active)
10 | N[C@@H](CC(=O)O)C(=O)N[C@@H](Cc1c[nH]c2ccccc12)C(=O)O (plate: PM6) | 1260 (inactive)
11 | NC(N)=NCCC[C@H](N)C(=O)N[C@@H](CO)C(=O)O (plate: PM6) | 8440 (active)
12 | C[C@H](N)C(=O)N[C@@H](CCCN=C(N)N)C(=O)O (plate: PM6) | 9770 (active)
13 | N[C@@H](CC(=O)O)C(=O)N[C@@H](CC(=O)O)C(=O)O (plate: PM6) | 12.5 (inactive)
14 | C[C@@H](O)[C@H](N)C(=O)N[C@@H](CCCN=C(N)N)C(=O)O (plate: PM7) | 13800 (active)
15 | O=C(O)[C@@H]1CCCN1C(=O)[C@@H]1CCCN1 (plate: PM7) | 0 (inactive)
16 | CSCCC(NC(=O)C(N)CC(C)C)C(=O)O (stereo not given) (plate: PM6) | 686 (inactive)
17 | O=C(O)[C@@H]1C[C@@H](O)CN1C(=O)[C@@H]1CCCN1 (plate: PM7) | 0 (inactive)
18 | NC(=O)CC[C@H](NC(=O)[C@@H](N)CO)C(=O)O (plate: PM8) | 558 (inactive)
19 | CC[C@H](C)[C@H](NC(=O)[C@@H](N)CCCN=C(N)N)C(=O)O (plate: PM6) | 8310 (active)
20 | CC(C)C[C@@H](N)C(=O)N[C@@H](Cc1ccc(O)cc1)C(=O)O (plate: PM8) | 0 (inactive)

Row | Structure (SMILES) | respiration area under curve
21 | N[C@@H](CCC(=O)O)C(=O)N[C@@H](CCC(=O)O)C(=O)O (plate: PM6) | 0 (inactive)
22 | CC(C)[C@H](NC(=O)[C@@H](N)CCCN=C(N)N)C(=O)O (plate: PM6) | 7970 (active)
23 | O=C(O)[C@H](Cc1ccccc1)NC(=O)[C@@H]1CCCN1 (plate: PM7) | 3470 (active)
24 | N[C@@H](CO)C(=O)N[C@@H](Cc1ccc(O)cc1)C(=O)O (plate: PM7) | 1890 (inactive)
25 | NC(N)=NCCC[C@H](NC(=O)[C@@H](N)CCCN=C(N)N)C(=O)O (plate: PM6) | 9250 (active)
26 | O=C(O)CNC(=O)[C@@H]1CCCN1 (plate: PM7) | 217 (inactive)
27 | CC(C)C[C@H](N)C(=O)N[C@@H](CCCN=C(N)N)C(=O)O (plate: PM6) | 8540 (active)
28 | CC[C@H](C)[C@H](N)C(=O)NCC(=O)O (plate: PM6) | 0 (inactive)
29 | CC(C)[C@H](N)C(=O)N[C@@H](Cc1ccc(O)cc1)C(=O)O (plate: PM7) | 3890 (active)
30 | CSCCC(NC(=O)C(N)C(C)C)C(=O)O (stereo not given) (plate: PM8) | 397 (inactive)
31 | CSCC[C@H](N)C(=O)N[C@@H](Cc1c[nH]c2ccccc12)C(=O)O (plate: PM7) | 2520 (active)
32 | CC(C)C[C@@H](N)C(=O)NCC(=O)O (plate: PM8) | 0 (inactive)
33 | CC(C)C[C@H](N)C(=O)N[C@H](CC(C)C)C(=O)O (plate: PM8) | 0 (inactive)
34 | NC(Cc1c[nH]c2ccccc12)C(=O)NC(Cc1ccccc1)C(=O)O (stereo not given) (plate: PM7) | 14.8 (inactive)
35 | CSCC[C@H](N)C(=O)N[C@@H](Cc1ccccc1)C(=O)O (plate: PM7) | 85 (inactive)
36 | C[C@@H](N)C(=O)NCC(=O)O (plate: PM8) | 0 (inactive)
37 | NC(=O)C[C@H](N)C(=O)N[C@@H](CCC(=O)O)C(=O)O (plate: PM6) | 1590 (inactive)
38 | N[C@@H](CO)C(=O)N[C@@H](CC(=O)O)C(=O)O (plate: PM8) | 0 (inactive)
39 | NC(=O)CC[C@H](N)C(=O)NCC(=O)O (plate: PM6) | 2500 (active)
40 | CC(C)C[C@H](NC(=O)[C@H](CC(C)C)NC(=O)[C@@H](N)CC(C)C)C(=O)O (plate: PM8) | 1800 (inactive)
